# IMPase cell inh: qHTS Assay for Identifying the Cell-Membrane Permeable IMPase Inhibitors | CHO-M1 cells, IP1 accumulation, HTRF TR-FRET ratio | inhibition (IP1 accumulation), % at 46.1 µM | 120,000 tested, under 10 active; active = well fitted curve in the direction sought with a large enough effect in the signal ratio, not every such curve was filed as active; inconclusive = small, poorly fitted or top-dose-only effect, or a change in a side signal; inactive = no such curve, though single readings can be large or run the other way; the % refers to the signal ratio;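 note: cells stimulated with carbachol in lithium chloride buffer; plate controls were DMSO basal wells for no effect and reference inhibitor wells for full effect; higher means more IMPase inhibition seen as more IP1 and lower FRET ratio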
#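 Measured: the HTRF emission ratio (665/620 nm) plus the 620 nm donor channel, each fitted to the Hill equation to give AC50. Cells were CHO-M1 given compounds up to 46 uM and a 30 min carbachol stimulation at 37C.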
# ALOX12 inhib: qHTS Assay for Inhibitors of 12-hLO (12-human lipoxygenase); purified 12-hLO, xylenol orange hydroperoxide absorbance; Potency, µM (doses to about 57.1 µM), for inactives: at the top dose activity change, negative = inhibition, hits mostly inhibitors; AID 1452, 2008; 150,000 tested, 0.12% active; note: potency is the fitted concentration of half-maximal effect; nearly all actives have a fitted effect of over 55% in size
#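 Hydroperoxide output read as Fe(III)-xylenol orange absorbance, 573-to-405 nm ratio, after 30 min reaction with 40 uM arachidonic acid. Enzyme: 150 nM purified human 12hLO, 15 min compound preincubation; 25 mM Hepes pH 7.0, room temperature.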
# NPSR antag: qHTS Assay for Antagonists of the Neuropeptide S Receptor: cAMP Signal Transduction; CHO-NPSR cells, cAMP TR-FRET, antagonist mode; AID 1461, 2008; Q6W5P4; Potency, µM (doses to about 38.3 µM), for the others: at the highest dose activity change, negative = inhibition, most hits filed as inhibitors; 220,000 tested, 1% active; note: potency is the fitted concentration of half-maximal effect; nearly all actives have a fitted effect of over 50% in size
# Target sequence (Q6W5P4 whole entry, looked up): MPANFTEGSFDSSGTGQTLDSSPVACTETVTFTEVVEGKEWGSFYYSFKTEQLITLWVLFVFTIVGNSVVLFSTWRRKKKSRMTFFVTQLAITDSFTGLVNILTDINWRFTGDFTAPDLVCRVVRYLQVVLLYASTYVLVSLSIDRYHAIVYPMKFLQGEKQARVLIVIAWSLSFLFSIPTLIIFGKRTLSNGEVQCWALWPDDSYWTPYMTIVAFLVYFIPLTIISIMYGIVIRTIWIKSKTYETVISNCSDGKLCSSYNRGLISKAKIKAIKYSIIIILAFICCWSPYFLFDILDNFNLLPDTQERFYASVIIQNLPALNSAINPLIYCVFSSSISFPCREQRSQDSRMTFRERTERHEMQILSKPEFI
# HPGD inh: qHTS Assay for Inhibitors of HPGD (15-Hydroxyprostaglandin Dehydrogenase). 15-hydroxyprostaglandin dehydrogenase [NAD(+)] (Homo sapiens), P15428. purified HPGD, NADH fluorescence kinetic, PGE2 substrate. Potency, µM, for inactives: at the highest dose activity change, negative = inhibition, actives largely listed as inhibitors. 150,000 tested, 4.3% active. AID 894, 2007; active = well fitted inhibition curve with a large enough effect, not every such curve was filed as active; inconclusive = small, poorly fitted or top-dose-only effect, or another doubt; inactive = no such curve, though single readings can be large or run the other way; note: potency is the fitted concentration of half-maximal effect
# Target sequence (P15428 whole entry, looked up): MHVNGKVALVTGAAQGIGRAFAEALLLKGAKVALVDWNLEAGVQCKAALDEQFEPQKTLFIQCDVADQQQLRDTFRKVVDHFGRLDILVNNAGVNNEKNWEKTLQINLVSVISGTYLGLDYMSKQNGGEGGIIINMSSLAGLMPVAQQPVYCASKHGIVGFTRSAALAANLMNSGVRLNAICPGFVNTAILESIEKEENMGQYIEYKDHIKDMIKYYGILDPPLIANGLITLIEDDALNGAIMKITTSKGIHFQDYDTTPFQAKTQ
#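 NADH formation kinetics: reaction with 30 uM PGE2 and 1 mM NAD+ (final), 20 nM enzyme, Tris-HCl pH 8 with Tween 20, after 15 min compound preincubation at room temperature. Fluorescence change, last versus first of five reads.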
# IMPase Li inh: qHTS Assay for Identifying the Cell-Membrane Permeable IMPase Inhibitors: Potentiation with Lithium; CHO-M1 cells, IP1 TR-FRET (IP-One), carbachol + lithium; Potency, µM (highest dose often 59.4 µM), without a hit: top-dose activity, negative = IMPase inhibition, most hits filed as inhibitors; 210,000 tested, 0.35% active; AID 1457, 2008;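 note: IP1 builds up when IMPase is blocked and the TR-FRET signal falls; potency is the fitted concentration of half-maximal effect; plate controls were basal vehicle for no effect and high inhibitor control for full effect; nearly all actives have a fitted effect of over 50% in size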
#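 Lithium-sensitised IP1 accumulation assay; M1-expressing CHO cells treated 30 min at 37C with compound. Competitive antibody detection by time-resolved FRET followed a 10 min room-temperature lysis step.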
# ALDH1A1 block: qHTS Assay for Inhibitors of Aldehyde Dehydrogenase 1 (ALDH1A1) | Potency, µM (series often up to 75.3 µM), inactives show at the highest dose activity, negative = inhibition, usual class: inhibitors | AID 1030, 2008 | Purified ALDH1A1, NADH fluorescence, propionaldehyde substrate | 220,000 tested, 7.3% active; active = well fitted inhibition curve with a large enough effect, not every such curve was filed as active; inconclusive = small, poorly fitted or top-dose-only effect, or another doubt; inactive = no such curve, though single readings can be large or run the other way;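 note: potency is the fitted concentration of half-maximal effect; plate controls were no enzyme wells and a reference inhibitor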
# * = called active by the depositor; ? = inconclusive; . = not tested or not shown; [ ] = dose if it differs, or a comment. Only some compounds are listed: those with a hit (about 8.9% of all), similar ones and a draw of the others. Unless noted, calls come from the whole dose curve; as a rule, active = well fitted curve in the direction sought with a large enough effect; inconclusive = small, poorly fitted or top-dose-only effect, or another doubt; inactive = no such curve, though single readings can be large; an effect the other way counts as inactive or inconclusive. Unless noted, % is set by controls: 0 for no effect and ±100 for the full control effect.
SMILES,IMPase cell inh,ALOX12 inhib,NPSR antag,HPGD inh,IMPase Li inh,ALDH1A1 block
O=C(c1cccc(Br)c1)N1CCCC1,-5,-2%,-2%[46.1 µM],18µM*,6%[38.3 µM],9%
COc1ccc(Cc2nnc(NC(=O)Cn3cnc4c3c(=O)n(C)c(=O)n4C)s2)cc1OC,9,11%,1%[46.1 µM],14µM*,-7%[38.3 µM],?
Cc1ccc([N+](=O)[O-])c(OCCN2CCC(Cc3ccccc3)CC2)c1,.,.,-29%,.,19%,32µM*
CC(=O)Nc1ccc(NC(=O)c2ccco2)cc1,6,0%,-14%[46.1 µM],-12%,18%[38.3 µM],-1%
Cc1cc(C)nc(N2N=C(C(C)(C)C)CC2=O)n1,6,4%,4%[46.1 µM],-4%,25%[38.3 µM],6.3µM*
S=c1nc(-c2ccccc2)c(-c2ccccc2)n[nH]1,.,.,-2%,.,.,0.32µM*
O=C(C1=C(O)C(=O)N(c2nccs2)C1c1ccccc1)c1cc2ccccc2o1 (stereo unspecified),.,.,?,.,.,22µM*
Cc1occc1-c1nnc(SCC(=O)Nc2ccccc2)n1CCc1ccccc1,0,-10%,-21%[46.1 µM],-2%,2%[38.3 µM],4%
Cc1cc(C(=O)c2ccccc2)c(NC(=O)CN2CCOCC2)s1,0,2%,6%,0%,5%,1%
O=[N+]([O-])c1ccc(CN2CCN(c3ccc4ccccc4n3)CC2)cc1,.,.,-3%,.,-5%,0%
CS(=O)(=O)N(CC(=O)O)c1ccc2c(c1)OCO2,-6[1.84 µM],0%,16%[46.1 µM],-15%,17%[38.3 µM],10%
Cc1cccc(NC(=O)c2ccc(N3CCCCC3)c([N+](=O)[O-])c2)n1,-12,-3%,-14%[46.1 µM],?,11%[38.3 µM],13µM*
Cc1c(C(=O)NCC2COc3ccccc3O2)oc2ccc(S(=O)(=O)N3CCOCC3)cc12 (stereo unspecified),15,-1%,?,-26%,23%,-12%
Cn1cc(C(=O)NCc2cccs2)c(=O)c2cc(S(=O)(=O)N3CCCC3)ccc21,.,2%,-8%,-8%,-6%,4.5µM*
CC(C)(C)c1[nH]ncc1[N+](=O)[O-],.,.,36%,.,10%,?
C=C1c2ccccc2O[C@H](C(=O)OCC)[C@@H]1CCC(C)C (tested in a mixture with another compound),.,-12%[0.00818 µM],.,-11%,21%,32µM*
Cc1nnc(NC(=O)c2cccc(S(=O)(=O)N3CCc4ccccc43)c2)s1,-2,4%,1.6µM*,-7%,23%[38.3 µM],11%
Cc1ccc(-n2cc(C(=O)c3ccccc3O)cn2)cc1,5,-5%,-21%[46.1 µM],?,6%[38.3 µM],?
CCC1=NN(C(=O)c2ccc(Br)cc2)C(O)(c2ccc(C)cc2)C1 (stereo unspecified),.,-26%,1%,-8%,3%,-12%
N#CC(C#N)=c1ccc2c(c1)N1C3=C(CCCC3)CC3CCCCC31N=2 (stereo unspecified),10,6%,13µM*,-7%,16%,?
Cc1ccc(SCCNC(=O)c2ccc(C)c([N+](=O)[O-])c2)cc1,-6,0%,-4%[46.1 µM],-2%,2%[38.3 µM],-9%
COc1cc(-c2nnc(SCc3cc(=O)oc4cc(C)ccc34)o2)cc(OC)c1OC,9,-18%,-24%[46.1 µM],?,10%[38.3 µM],6.3µM*
CCOC(=O)c1c(NC(=O)CSc2ncn[nH]2)sc(C)c1C,-9,6%,-25%[46.1 µM],-14%,-3%,25µM*
O=C(N/N=C1/C(=O)c2cccc3cccc1c23)c1ccc(Cl)cc1,-1,-7%,?,28µM*,47%[38.3 µM],?
O=C1NC(=O)c2cc(NC(=O)C3CCCO3)ccc21 (stereo unspecified),0,10%,-5%[46.1 µM],?,-3%[38.3 µM],?
SMILES,IMPase cell inh,ALOX12 inhib,NPSR antag,HPGD inh,IMPase Li inh,ALDH1A1 block
CCOC(=O)Cn1c(=O)oc2cc(S(=O)(=O)Nc3ccc(N(CC)CC)cc3C)ccc21,3,-5%,?,28µM*,22%[38.3 µM],?
Cc1ccc(SCC(=O)NCc2ccc(F)cc2)cc1,.,.,5%,.,16%,1%
O=CN1CCc2scc[n+]2-c2ccccc21,-1,-5%,-6%[46.1 µM],-11%,1%,14µM*
CN=c1scc(-c2cccs2)n1/N=C/c1ccc(O)c(O)c1O,0,-22%,-51%,5µM*,15%,6.3µM*
COc1ccc(NS(=O)(=O)c2ccc3nc(COc4cccc5ccccc45)[nH]c3c2)cc1,.,-12%,-23%,35µM*,9%,22µM*
O=C1CCc2cc(S(=O)(=O)N3CCN(C(=O)c4ccco4)CC3)ccc2N1,0,-3%,-7%[46.1 µM],-8%,-9%[38.3 µM],?
COc1ccccc1N1CCN(C(=O)CN(C2CCCCC2)S(C)(=O)=O)CC1,.,.,5%,.,2%,4%
COc1ccc(NC(=S)N(CCCN2CCC(C)CC2)Cc2cccs2)cc1,.,.,-14%,.,15%,20µM*
CC(=O)Nc1ccc(OCC(O)CN2CCCCC2C)cc1 (stereo unspecified),.,2%,12%,2%,0%,4%
CCCn1c(CN2CCN(C(=O)c3ccco3)CC2)nc2c1c(=O)n(C)c(=O)n2C,-2,5%,4%[46.1 µM],-6%,28%[38.3 µM],-7%
CCOc1ccc(OCCN2CCCCC2)cc1,.,0%,8%,0%,3%,-6%
Cc1ccc(S(=O)(=O)NC2c3cccc4cccc(c34)C2Sc2n[nH]c(N)n2)cc1 (stereo unspecified),-5,-4%,-34%,-14%,6%,4µM*
O=C(CCc1ccc(S(=O)(=O)NCCc2ccccc2)cc1)NCc1ccco1,9,0%,-9%[46.1 µM],-12%,14%,5µM*
Cc1ccc(CC2SC(=O)NC2=O)cc1Cl (stereo unspecified),-11,24%,?,-22%,5%,32µM*
O=C(c1ccc(Cl)cc1)c1nnc(-c2ccncc2)o1,-3,-1%,-15%[46.1 µM],-24%,10µM*,6%
O=C(Nc1ccc(Br)cc1)Nc1ccccc1Cl,.,.,46%,.,.,5%
Cc1ccc(-n2nnnc2SCc2nc3sc(C)c(C)c3c(=O)[nH]2)cc1,.,3%,5%,-5%,3%,0%
Cc1nn(Cc2ccc(C(=O)NN)cc2)c(C)c1Cl,.,.,0%,.,.,.
CCCCCCC(=O)N/N=C/Cc1ccccc1,-2,1%,-2%[46.1 µM],-21%,5%[38.3 µM],13µM*
